LMP1 NFkB inh = reduces LMP1-driven NF-kappaB luciferase signal; LMP1-induced NF-kappaB luciferase reporter cells, luminescence; inhibition, % at 12.5 µM; 0.69% of 350,000 active; AID 504558; in the data active means inhibition above about 41%; inconclusive means no clear call, values can overlap the other calls;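 further: 0% = neutral control wells and 100% = reference inhibitor control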
Statin myotox sup = protects C2C12 myotubes from simvastatin toxicity. rescue of ATP level, % at 7.49 µM. 0.78% of 330,000 active. ATP luminescence, 48 h; scaled: DMSO 0, geranylgeraniol control 100. AID 602340;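 active means mean ATP rescue above about 67%, or every replicate alone reaching that limit, limit read from the data, passing the limit was not always enough; inconclusive means no clear call, values can overlap the other calls; inactive means mean under the limit and some replicate under it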;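 further: myotubes were challenged with 10 µM simvastatin during compound exposure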
MITF act = MITF TRPM1 promoter activation in melanoma cells. activation, % at 12.5 µM. 0.75% of 300,000 active. SK-MEL-5 TRPM1-promoter luciferase, 24 h; % of positive control, neutral wells = 0;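 active means mean activation of at least 80% with every replicate also reaching 80%; inconclusive means mean reaches 80% but some replicate falls short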;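 further: 0% = neutral control wells and 100% = parthenolide positive control wells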
Wnt act = activates Wnt/beta-catenin signaling in a reporter cell assay. 1.2% of 300,000 active. activation, % at 9.35 µM. activator, plate reader; in the data active means activation above about 30%, passing the limit was not always enough; inconclusive means no clear call, values can overlap the other calls;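 further: 0% = neutral control wells and 100% = positive control wells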
esBAF inh = blocks esBAF chromatin remodeling in mouse ES cells; 2% of 350,000 active; reporter increase, % at 12.5 µM; Bmi1-luciferase knock-in reporter, 24 h; 100% = twice the neutral-well signal; AID 602393; in the data active means activation above about 40%; inconclusive means no clear call, values can overlap the other calls;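 further: 0% = median of the plate's neutral control wells and 100% = double that signal; a rise in the Bmi1 reporter signal indicates esBAF inhibition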
TRPM1 prom inh = reduces MITF-dependent TRPM1 promoter luciferase signal; SK-MEL-5 TRPM1 promoter luciferase, 24 h; inhibition, % at 12.5 µM; 0.83% of 330,000 active;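 active means mean inhibition across replicates of 60% or more, whatever share of single replicates reaches that level; inconclusive means some that reach 60%, reason not given; inactive means mean inhibition across replicates below 60%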
* = called active by the depositor; ? = inconclusive; . = no result given. Sampled rows, rich in hits. Any-hit rate of the full collection: about 4%.

SMILES	LMP1 NFkB inh	Statin myotox sup	MITF act	Wnt act	esBAF inh	TRPM1 prom inh
COc1ccccc1C(=O)Nc1nc(-c2ccc(S(=O)(=O)N3CCOCC3)cc2)cs1	29	-15	-81	.	-26	81*
O=C1C(=NO)CCCc2ccccc21	1	-5	8	-2	14	-3
Cc1nc2ccc(Cl)cc2c(-c2ccccc2)c1C(=O)N(C)C	-2	4	8	-3	-2	-7
COc1ccccc1Nc1ccc(C(=O)NCc2cccs2)cn1	-2	1	9	0	-3	-9
CC(/C=N/N1CCN(c2ccccc2)CC1)=C\c1ccco1	-9	-33	61	21	2	-56
COc1ccc(/C=N/N2CCN(C)CC2)cc1O	-15	.	-3	.	.	6
COC(=O)[C@@]1(C)[C@H]2C(=O)N(Cc3ccccc3)C(=O)[C@H]2[C@H]2CN=C(SCc3ccc(C#N)cc3)N21	12	-5	3	-1	0	-4
S=C(Nc1nc2c(s1)CCCC2)NC1CC1	-19	-1	52	11	51*	-52
COc1ccc(NC(=O)Nc2ccc3c(c2)C(=O)N([C@@H](C)CO)C[C@H](C)[C@@H](CN(C)C(=O)Nc2cccc4ccccc24)O3)cc1	.	-10	.	.	4	.
O=C(C[C@H]1CC[C@@H](NC(=O)CCN2CCCCC2)[C@H](CO)O1)Nc1nccs1	.	0	.	.	1	.
CC(C)CC1(C)NC(=O)NC1=O (stereo not given)	0	117*	-3	-2	-4	4
Cn1c(SCc2nc3ccccc3s2)nnc1-c1cccs1	-19	0	21	.	?	-21
COc1ccc(-c2cn(CCC(=O)NCc3ccc(C)cc3)c(-c3ccncc3)n2)cc1	-3	-4	7	7	-3	-3
CCCC[C@H]1COCCS(=O)(=O)N1Cc1ccccc1F	6	8	-5	-1	-2	7
Cc1cccc(C)c1N1C(=O)CCC(C)(C)C1=O	50*	1	3	-3	-4	-4
O=C1/C(=C/c2ccncc2)SC(=S)N1Cc1ccccc1	43*	.	-37	-1	.	21
O=Cc1cn(-c2ccccc2)nc1-c1cccc([N+](=O)[O-])c1	-4	-7	.	1	59*	.
COc1ccccc1C(=O)COC(=O)c1ccccc1O	2	-6	0	9	?	4
COc1cc(OC)cc(-c2nc3nc(C)c(CCC(=O)NCC(OC)OC)c(C)n3n2)c1	-7	.	-2	-1	.	5
COc1ccc(CN(C(=O)c2ccco2)c2ccccc2)cc1	-3	12	-2	0	4	4
N#C/C(C(=O)NCc1ccccc1)=C1/N=C(NC(=O)c2ccco2)c2ccccc21	-11	8	38	-4	47*	-35
COc1cccc(Nc2nc(-c3cccnc3)cs2)c1	-4	-41	81*	17	?	-79
COc1cc2c(cc1OC)CN(c1ccc(C(F)(F)F)cn1)CC2	-21	-23	37	4	41*	-43
O=C1CCC([N+](=O)[O-])C(c2ccc(Cl)cc2Cl)N1 (stereo not given)	-7	70*	-12	.	0	14
COc1ccc(-c2ccc(NC(=O)c3ccc(Br)o3)cc2)nn1	-7	-27	98*	31*	27	-95
SMILES	LMP1 NFkB inh	Statin myotox sup	MITF act	Wnt act	esBAF inh	TRPM1 prom inh
COc1ccccc1C(=O)Nc1ccc(N2CCN(S(C)(=O)=O)CC2)cc1	-1	-3	.	.	44*	-24
O=C(Nc1ccccc1F)c1cccc(C(=O)Nc2ccccc2F)c1	2	.	11	2	.	-13
NS(=O)(=O)c1ccc(CNC(=S)NC2CC2)cc1	5	.	5	-1	.	-7
Cc1ccc(-c2nc3ccc(Br)cn3c2Cc2cccc(Cl)c2)cc1	.	-13	.	12	43*	.
CCc1ccc(-c2ccc(C(=O)O)cc2)nc1	-13	-8	34	26	46*	-29
CC(C)(C)C(=O)N1CCc2cc(-c3csc(N)n3)ccc21	17	-31	-13	.	-54	12
CC(C)(C)NC(=O)/C=N/O	5	.	-9	.	.	13

Screening data: PubChem, Broad Institute
